# In PubChem BioAssay (NCI):
# This is part of a sample that, as a whole, favours compounds with a hit. Of some 83,000 tested, about 20% had one in any assay.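 Assay: single dose, 48 h. Readout: percent growth (0 = no net growth; negative = cell death). Active: <10.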 The source made the active and inactive calls.
# Test system: MDA-MB-231 breast
# Assay: NCI-60 one-dose screen, 48 h (100 = growth as untreated, 0 = no growth, -100 = all killed)
# Conditions: 10 µM unless noted
row,Compound,growth
1,CCN(CC)S(=O)(=O)c1ccc2[nH]c(=O)cc(C(=O)Nc3ccc(OC)cc3OC)c2c1,98.3% (inactive)
2,COc1ccc(/C=C/C(=O)OCC(=O)NNC(=O)c2ccccc2)cc1OC,94.8% (inactive)
3,COc1ncc(-c2ccc3ncnc(Nc4cccc(Cl)c4)c3c2)cc1N(S(C)(=O)=O)S(C)(=O)=O,67.3% (inactive)
4,Cc1c(C(=O)NCc2ccccc2)[n+](=O)c2cc(F)ccc2n1[O-],111% (inactive)
5,COc1cc(Br)c(OC)cc1Br,85.6% (inactive)
6,CN1CCN(CCCOc2ccc3nc(Nc4ccc(C(F)(F)F)c(Cl)c4)ccc3c2)CC1,-53.3% (active)
7,CC(=O)c1cc(C(=O)c2ccc3c(c2)Sc2ccccc2N3)c2cc(C)ccn12,3.24% (active)
8,Cc1cc(C(=O)O)c(N)c(C)n1,106% (inactive)
9,c1ccc2c(c1)Oc1ccccc1C2C1c2ccccc2Oc2ccccc21,93.1% (inactive)
10,CC/C=C\C[C@H](O)C/C=C1/C(=O)C(Cl)=C[C@@H]1C/C=C\CCCC(=O)O,43.5% (inactive)
11,O=C(Nc1ccc(I)cc1)c1cc([N+](=O)[O-])ccc1O,16.2% (inactive)
12,O=C(CSc1nc(-c2ccc(Cl)cc2)cn1-c1ccc(Cl)cc1)c1ccc(Br)cc1,60.1% (inactive)
13,N#CC1=C(N)n2nc(-c3ccncc3)nc2NC1c1cccc2ccccc12 (stereo not given),77.6% (inactive)
14,Cc1ccc2nc(-c3c(CCCO)noc3N)[nH]c(=O)c2c1,105% (inactive)
15,COc1ccc(/C(=N\O)c2cc(OC)c(OC)c(OC)c2)c(OC)c1N,36.9% (inactive)
